# The source made the active and inactive calls.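 How the source made its calls: active means compound restoring hERG potassium channel current, after block by a reference inhibitor, at any concentration tried; inactive means no current restored at any concentration tried.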
# Target: Voltage-gated inwardly rectifying potassium channel KCNH2 (Homo sapiens) (UniProt Q12809)
# Assay: dose-dependent reversal of dofetilide hERG block – manual patch clamp, HEK293 cells, dose response (AID 2638)
# Settings: tail current; current remaining: measured here: rescue from 100 nM dofetilide block, at 50 µM, stronger effect = higher value unless noted; series mostly up to 100 µM; potentiation: at the top concentration
# Sequence of Voltage-gated inwardly rectifying potassium channel KCNH2 (Homo sapiens) (Q12809 whole entry, looked up): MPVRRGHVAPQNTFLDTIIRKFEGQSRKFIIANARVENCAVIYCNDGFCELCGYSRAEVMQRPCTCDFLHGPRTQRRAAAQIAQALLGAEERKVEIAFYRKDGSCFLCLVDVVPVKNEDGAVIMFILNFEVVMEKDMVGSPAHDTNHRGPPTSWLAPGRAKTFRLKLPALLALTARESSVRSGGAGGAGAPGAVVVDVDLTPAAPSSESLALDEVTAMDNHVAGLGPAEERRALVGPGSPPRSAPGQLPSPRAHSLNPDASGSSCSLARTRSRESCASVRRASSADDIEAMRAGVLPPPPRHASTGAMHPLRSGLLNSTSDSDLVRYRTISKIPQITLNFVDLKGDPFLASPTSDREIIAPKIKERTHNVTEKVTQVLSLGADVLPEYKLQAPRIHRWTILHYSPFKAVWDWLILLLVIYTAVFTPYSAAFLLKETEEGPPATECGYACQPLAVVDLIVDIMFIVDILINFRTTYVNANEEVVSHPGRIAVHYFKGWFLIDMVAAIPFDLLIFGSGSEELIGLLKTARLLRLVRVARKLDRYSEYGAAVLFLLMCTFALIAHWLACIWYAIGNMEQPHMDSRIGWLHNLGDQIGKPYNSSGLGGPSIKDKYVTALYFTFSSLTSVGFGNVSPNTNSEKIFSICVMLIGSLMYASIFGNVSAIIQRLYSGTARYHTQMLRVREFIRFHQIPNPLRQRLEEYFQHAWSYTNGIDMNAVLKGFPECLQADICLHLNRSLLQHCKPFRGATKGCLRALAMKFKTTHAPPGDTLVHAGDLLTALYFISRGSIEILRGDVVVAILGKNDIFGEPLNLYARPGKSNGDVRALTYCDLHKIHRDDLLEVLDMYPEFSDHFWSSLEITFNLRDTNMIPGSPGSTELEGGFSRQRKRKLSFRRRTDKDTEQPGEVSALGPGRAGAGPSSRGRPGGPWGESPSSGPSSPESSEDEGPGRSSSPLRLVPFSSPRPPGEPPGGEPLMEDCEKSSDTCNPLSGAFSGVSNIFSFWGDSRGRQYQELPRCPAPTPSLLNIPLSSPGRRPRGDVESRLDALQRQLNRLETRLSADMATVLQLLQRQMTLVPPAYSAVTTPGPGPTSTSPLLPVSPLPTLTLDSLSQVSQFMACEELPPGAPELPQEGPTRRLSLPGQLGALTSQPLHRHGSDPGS
SMILES,current remaining,potentiation
O=C(O)c1cc(Cl)ccc1Nc1nc2cc(Cl)ccc2o1,4.15%,
O=C(COc1ccc2ccccc2c1Br)Nc1cccnc1,1%,383% (inactive)
CCC1CCCCN1C(=S)NC(=O)c1cccs1 (centres undefined),"46.5% [measured here: rescue from 100 nM dofetilide block, at 10 µM, stronger effect = higher value]",
